Active and inactive are the calls of the source.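 Rule for the calls, unless noted: active = fluorescence slope higher than the sample average by over 3 SD (cut at about -0.22 in these data, passing the limit was not always enough); inactive = the rest.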

This is an account of results in PubChem BioAssay.

A short description of experiment [1]: inhibitors of TNFa-induced NFkB p65 translocation, primary screen, imaging, HUVEC, MLSMR starter and 10KST1 sets (AID 438;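 active = inhibition above 20% together with a positive visual image hit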;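 note: compound added about 3h40 before a 20 min TNFalpha stimulation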;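 for inhibition: signal is the nuclear over cytoplasmic p65 intensity ratio per well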). The following applies: HUVEC TNFa-induced p65 nuclear translocation; cell count: measured here: nuclei count (cytotoxicity indicator), at 2.08 µM; inhibition: at 2 µM, stronger effect = higher value, 0% TNFa-plus-vehicle, 100% no-TNFa wells.
Experiment [2] can be described thus: reduction of polyQ htt aggregates in cells – imaging, exon1htt(103Q)mCFP cells, high-content imaging, primary screen (AID 483;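 active = visual image review flags a hit and inhibition of aggregation exceeds 20%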;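 note: compound exposure lasted 3 days before fixation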;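 for nuclei count: percent of the per-plate median nuclei count of sample wells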). The following applies: exon1htt(103Q)mCFP cell line, aggregate imaging, at 2 µM; inhibition of aggregation: stronger effect = higher value; nuclei count: measured here: cell count, toxicity.
Experiment [3] in a line: endothelial E-selectin expression blockers – imaging, HUVEC, immunofluorescence, MLSMR starter and 10KST1 sets, primary screen (AID 487;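 active = visually confirmed hit in the image check and inhibition above 20%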;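 for inhibition: signal is fraction of cell area covered by stained E-selectin grains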;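 for nuclei count: 100% = median nuclei count of all wells on the same plate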). The following applies: HUVEC TNFalpha-induced E-selectin immunofluorescence imaging, at 2 µM; inhibition: stronger effect = higher value; nuclei count: measured here: cell number, toxicity.
In experiment [4] the target is Voltage-gated potassium channel subunit beta-2 (Rattus norvegicus) (UniProt P62483). The experiment is described as follows: inhibitors of rat Kvbeta2 reductase activity – biochemical, NADPH fluorescence, primary screen (AID 622).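 Note: slope of raw intensity against log time taken from 70 to 1610 s.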 The following applies: recombinant KvBeta, 4-cyanobenzaldehyde reduction, at 10 µM, stronger effect = higher value.
Sequence of Voltage-gated potassium channel subunit beta-2 (Rattus norvegicus) (P62483 whole entry, looked up): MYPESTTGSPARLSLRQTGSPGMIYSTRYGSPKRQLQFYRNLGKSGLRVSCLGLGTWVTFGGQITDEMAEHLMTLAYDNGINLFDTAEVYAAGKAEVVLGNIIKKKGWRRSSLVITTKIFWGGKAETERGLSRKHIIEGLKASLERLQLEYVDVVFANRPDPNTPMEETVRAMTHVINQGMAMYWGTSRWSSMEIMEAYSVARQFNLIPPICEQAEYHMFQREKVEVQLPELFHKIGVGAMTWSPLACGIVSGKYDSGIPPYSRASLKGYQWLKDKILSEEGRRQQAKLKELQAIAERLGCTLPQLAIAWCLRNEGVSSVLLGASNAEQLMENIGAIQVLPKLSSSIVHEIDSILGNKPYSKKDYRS
The target is the same in experiment [5]. The experiment is described as follows: enhancers of rat Kvbeta2 NADPH turnover – biochemical, NADPH fluorescence, primary screen (AID 623;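 active = NADPH fluorescence slope more negative than the mean of all samples by about 3 SD, 99.7% confidence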;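 note: fluorescence intensity change per second fitted from 20 to 320 s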). The following applies: Recombinant KvBeta, NADPH fluorescence decrease slope, 10 min; at 10 µM; stronger effect = lower value.
Experiment [6] has as its target Alpha-2C adrenergic receptor (Homo sapiens) (UniProt P18825). Nature of the experiment: compounds altering alpha2C-coupled GIRK flux – cell-based, HEK293 alpha2C/GIRK1/2, thallium flux, primary screen (AID 624;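 active = fluorescence slope after compound addition differing from the mean of all screened samples at 99.7% confidence, in either direction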;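 note: slope of fluorescence ratio to pre-addition baseline per second over 15 to 24 s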). The following applies: thallium flux BTC fluorescence, at 10 µM, actives lie on both sides.
Experiment [7] in a line: blockers of RIG-like receptor reporter activation – cell-based, Sendai virus stimulus, luciferase, 10K MLSCN set, TLR/RLR signaling modifier project, primary screen (AID 602276;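 active = inhibition at or above 50% at 10 µM; inactive = inhibition below 50%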;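 note: firefly luciferase from ISG56 promoter only with Renilla not read in this screen; 0% = Sendai virus plus DMSO and 100% = medium plus DMSO without virus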). As to conditions: HEK293 RL24 IRF3 luciferase reporter, at 10 µM, stronger effect = higher value.
The nature of experiment [8]: TLR3 IRF3 reporter activation blockers – cell-based, poly I:C stimulus, luciferase, 10K MLSCN set, primary screen (AID 602277;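 active = inhibition of the reporter signal at or above 50%; inactive = inhibition below 50%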). As to conditions: HEK293-TLR3 RL24 IRF3 luciferase reporter, at 10 µM, stronger effect = higher value.

Sequence of Alpha-2C adrenergic receptor (Homo sapiens) (P18825 whole entry, looked up): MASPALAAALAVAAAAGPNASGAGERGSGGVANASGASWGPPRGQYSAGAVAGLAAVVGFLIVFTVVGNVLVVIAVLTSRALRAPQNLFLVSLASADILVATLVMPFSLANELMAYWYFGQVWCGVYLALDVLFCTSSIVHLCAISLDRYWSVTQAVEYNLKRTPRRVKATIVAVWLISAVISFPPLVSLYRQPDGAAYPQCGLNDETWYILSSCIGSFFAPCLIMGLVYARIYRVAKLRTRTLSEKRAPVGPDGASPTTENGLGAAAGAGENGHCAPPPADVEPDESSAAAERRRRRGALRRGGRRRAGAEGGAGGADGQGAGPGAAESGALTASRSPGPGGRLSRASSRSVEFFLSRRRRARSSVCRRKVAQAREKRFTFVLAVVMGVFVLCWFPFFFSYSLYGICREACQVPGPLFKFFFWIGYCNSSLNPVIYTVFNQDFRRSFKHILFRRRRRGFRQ

In the case of `Cc1onc(-c2ccccc2Cl)c1C(=O)N1CCc2ccccc21`, in experiment [1], the cell count stood at 398. Moreover, the inhibition was -1.3% (inactive) in experiment [1], -43.1% (inactive) in experiment [3], 10.6% (inactive) in experiment [7] and 34.8% (inactive) in experiment [8]. In addition, the inhibition of aggregation in experiment [2] is -6.4% (inactive). Also, the nuclei count in experiment [2] came out at 104%; in experiment [3], 110%. For the same molecule, in experiment [4], the fluorescence slope was -0.405 (inactive). The NADPH fluorescence slope in experiment [5] is 9.6e-06 (inactive). For the same molecule, in experiment [6], the slope is 0.00452 (inactive).

As to `O=C(O)[C@@H]1CCCN1c1ncnc2sc3c(c12)CCC3`, the cell count in experiment [1] was determined as 434. Besides, the inhibition is -5.7% (inactive) in experiment [1], -149% (inactive) in experiment [3], 17.9% (inactive) in experiment [7] and 13.8% (inactive) in experiment [8]. Also, the inhibition of aggregation in experiment [2] was 0.1% (inactive). Further, the values for the nuclei count in experiment [2] and in experiment [3] were 128% and 247%, respectively. In addition, in experiment [4], the fluorescence slope was -0.412 (inactive). Further, in experiment [5], the NADPH fluorescence slope is -2.3e-05 (inactive). Besides, the slope in experiment [6] was 0.00577 (inactive).

With `CCn1nccc1C(=O)Nc1cc(Cl)ccc1Cl`, the cell count in experiment [1] amounted to 633. In addition, the inhibition in experiment [1] is 8.3% (inactive); in experiment [3], 22.2% (inactive); in experiment [7] it was 1.68% (inactive); in experiment [8], 15.9% (inactive). The inhibition of aggregation in experiment [2] was 6.7% (inactive). For the same molecule, the values for the nuclei count in experiment [2] and in experiment [3] were 57.3% and 106%, respectively. Besides, the fluorescence slope in experiment [4] is -0.385 (inactive). For the same molecule, the NADPH fluorescence slope in experiment [5] is -5e-05 (inactive). Also, the slope in experiment [6] is 0.00378 (inactive).

Regarding `COCCn1c(C)cc(C(=O)COC(=O)c2n[nH]c3ccccc23)c1C`, in experiment [1], the cell count is 330. Also, the inhibition in experiment [1] was 3.7% (inactive); in experiment [3], -26.9% (inactive); in experiment [7], 71.8% (active); in experiment [8], 49.1% (inactive). For the same molecule, in experiment [2], the inhibition of aggregation was 2.3% (inactive). For the same molecule, the nuclei count was determined as 98.9% in experiment [2] and 114% in experiment [3]. Moreover, in experiment [4], the fluorescence slope is -0.5 (inactive). Moreover, the NADPH fluorescence slope in experiment [5] was -4.3e-05 (inactive). Also, the slope in experiment [6] was 0.00592 (inactive).

Regarding `CCCNc1nc(N2CCOCC2)nc(N2CCOCC2)n1`, the cell count in experiment [1] was found to be 193. Moreover, the inhibition is -17.4% (inactive) in experiment [1], 3.6% (inactive) in experiment [3], -9.95% (inactive) in experiment [7] and 18.9% (inactive) in experiment [8]. Besides, the inhibition of aggregation in experiment [2] is 23.8% (inactive). Moreover, the nuclei count was determined as 92.2% in experiment [2] and 91.7% in experiment [3]. In addition, the fluorescence slope in experiment [4] was -0.498 (inactive). Moreover, in experiment [5], the NADPH fluorescence slope is -2.3e-05 (inactive). Further, in experiment [6], the slope was 0.00617 (inactive).

Turning to `Cc1cccc(-c2cc3nc4c(c(N5CCC6(CC5)OCCO6)n3n2)CCCC4)c1`, the cell count in experiment [1] was found to be 627. Besides, the inhibition in experiment [1] was -5.5% (inactive); in experiment [3] it was -139% (inactive); in experiment [7], -1.5% (inactive); in experiment [8], -27.3% (inactive). Also, the inhibition of aggregation in experiment [2] was 19.8% (inactive). Besides, the nuclei count in experiment [2] turned out to be 116%; in experiment [3], 156%. In experiment [4], the fluorescence slope is -0.419 (inactive). In addition, the NADPH fluorescence slope in experiment [5] is 4.7e-05 (inactive). In addition, the slope in experiment [6] was 0.00699 (inactive).

For the molecule `Cc1ccc(-c2noc(C3CCCN(C(=O)c4ccccc4)C3)n2)o1` (configuration not stated), the cell count in experiment [1] turned out to be 490. In addition, the inhibition in experiment [1] is 5.2% (inactive); in experiment [3], -102% (inactive); in experiment [7], -20% (inactive); in experiment [8] it was -111% (inactive). For the same molecule, the inhibition of aggregation in experiment [2] was -19.1% (inactive). The nuclei count in experiment [2] amounted to 112%; in experiment [3] it was 125%. In addition, in experiment [4], the fluorescence slope is -0.372 (inactive). Further, the NADPH fluorescence slope in experiment [5] was -1.7e-05 (inactive). In experiment [6], the slope is 0.00371 (inactive).

Consider `Cc1csc(SCCn2c(N3CCCC3)nc3c2c(=O)[nH]c(=O)n3C)n1`, for which the cell count in experiment [1] was determined as 445. Besides, the inhibition was 53.9% (active) in experiment [1], -26.1% (inactive) in experiment [3], 1.74% (inactive) in experiment [7] and 16.5% (inactive) in experiment [8]. For the same molecule, in experiment [2], the inhibition of aggregation was -7.1% (inactive). Also, the nuclei count in experiment [2] came to 110%; in experiment [3], 127%. Moreover, the fluorescence slope in experiment [4] is -0.38 (inactive). In addition, the NADPH fluorescence slope in experiment [5] was -3.1e-05 (inactive). Also, the slope in experiment [6] was 0.00532 (inactive).

Turning to `CCC(C(=O)N1CCc2cc(OC)c(OC)cc2C1)c1ccccc1` (configuration not stated), the cell count in experiment [1] worked out at 598. In addition, the inhibition in experiment [1] is 5% (inactive); in experiment [3], 11.7% (inactive); in experiment [7], 3.51% (inactive); in experiment [8] it was 6.78% (inactive). The inhibition of aggregation in experiment [2] is -8.2% (inactive). Moreover, the nuclei count in experiment [2] stood at 88.6%; in experiment [3], 103%. For the same molecule, the fluorescence slope in experiment [4] is -0.478 (inactive). Moreover, the NADPH fluorescence slope in experiment [5] was 5.9e-06 (inactive). In experiment [6], the slope was 0.00474 (inactive).

Take `CCCCn1nc(C(=O)N2CCc3ccccc32)c2ccccc2c1=O`: in experiment [1], the cell count turned out to be 423. For the same molecule, the inhibition in experiment [1] was -9% (inactive); in experiment [3] it was 36.5% (inactive); in experiment [7], -1.51% (inactive); in experiment [8], 20.2% (inactive). Also, the inhibition of aggregation in experiment [2] was -20.9% (inactive). Also, the figures for the nuclei count in experiment [2] and in experiment [3] were 112% and 41.8%, respectively. The fluorescence slope in experiment [4] was -0.473 (inactive). In experiment [5], the NADPH fluorescence slope is 2e-05 (inactive). In addition, the slope in experiment [6] is 0.0045 (inactive).

For the molecule `COC(=O)c1cc(Br)c(=O)n(-c2ccc(OC)cc2)c1`, the cell count in experiment [1] was found to be 542. The inhibition is -0.5% (inactive) in experiment [1], 25.8% (inactive) in experiment [3], 12.6% (inactive) in experiment [7] and 23.2% (inactive) in experiment [8]. Moreover, the inhibition of aggregation in experiment [2] is -13.6% (inactive). Moreover, the nuclei count was determined as 108% in experiment [2] and 112% in experiment [3]. For the same molecule, the fluorescence slope in experiment [4] was -0.503 (inactive). The NADPH fluorescence slope in experiment [5] is -3.9e-05 (inactive). Also, the slope in experiment [6] is 0.00452 (inactive).

As for `Cn1c(=O)c(=O)n(C)c2cc(S(=O)(=O)Nc3ccc4c(c3)OCCO4)ccc21`, the cell count in experiment [1] was 354. Moreover, the inhibition was -1.2% (inactive) in experiment [1], -21.4% (inactive) in experiment [3], 45.1% (inactive) in experiment [7] and 35.8% (inactive) in experiment [8]. In experiment [2], the inhibition of aggregation is -18.4% (inactive). For the same molecule, the nuclei count stood at 106% in experiment [2] and 108% in experiment [3]. Besides, the fluorescence slope in experiment [4] was -0.421 (inactive). For the same molecule, the NADPH fluorescence slope in experiment [5] was -5.4e-05 (inactive). Also, in experiment [6], the slope is 0.00519 (inactive).
